Article PMC7862700, “An all-to-all approach to the identification of sequence-specific readers for epigenetic DNA modifications on cytosine”

Columns and labels:
Test in all cases: DAPPL (digital affinity profiling via proximity ligation, sequencing); 10 mM Tris-HCl pH 7.5, 50 mM NaCl, 1 mM DTT, 4% glycerol, room temperature, 30 min; GST-TFs on glutathione beads, 16-mer random dsDNA library, 0.1% formaldehyde crosslink after washing; high values mean tight binding
FLI1 = target: T1, FLI1 (Homo sapiens, UniProt Q01543 1-452); details: protein: recombinant; tags: N-terminal GST; dsDNA, one strand shown
T1 sequence: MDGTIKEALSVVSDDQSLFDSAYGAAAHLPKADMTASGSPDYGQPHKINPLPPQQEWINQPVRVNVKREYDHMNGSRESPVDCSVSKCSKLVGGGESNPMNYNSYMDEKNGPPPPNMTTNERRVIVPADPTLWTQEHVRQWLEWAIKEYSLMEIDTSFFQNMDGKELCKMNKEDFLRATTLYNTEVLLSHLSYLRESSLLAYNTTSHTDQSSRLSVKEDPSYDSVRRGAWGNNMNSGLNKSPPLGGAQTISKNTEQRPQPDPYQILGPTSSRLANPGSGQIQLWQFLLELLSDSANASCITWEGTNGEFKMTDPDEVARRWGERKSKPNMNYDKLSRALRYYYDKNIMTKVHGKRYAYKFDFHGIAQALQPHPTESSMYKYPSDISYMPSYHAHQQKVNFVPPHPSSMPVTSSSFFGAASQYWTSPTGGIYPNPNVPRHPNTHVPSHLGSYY
Outline: (§1)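 Beads coated with glutathione captured GST-fused human transcription factors that had been expressed in yeast, and the factors were then given DNA barcodes and pooled with a tag-only sample. The pools were incubated with 200 nmole of a random double-stranded 16-mer DNA library in Tris/NaCl/DTT/glycerol buffer for 30 min at room temperature, washed, crosslinked with 0.1% formaldehyde and proximity-ligated with BsaI/T4 ligase at 37 °C for 1 h. PCR amplification and Illumina NextSeq500 sequencing came last. Binding signal is each hexamer's read frequency for a factor divided by its frequency for the tag-only sample.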

ELK1 = target: T2, ELK1 (Homo sapiens, UniProt P19419 1-428); details: protein: recombinant; tags: N-terminal GST; dsDNA, one strand shown
T2 sequence: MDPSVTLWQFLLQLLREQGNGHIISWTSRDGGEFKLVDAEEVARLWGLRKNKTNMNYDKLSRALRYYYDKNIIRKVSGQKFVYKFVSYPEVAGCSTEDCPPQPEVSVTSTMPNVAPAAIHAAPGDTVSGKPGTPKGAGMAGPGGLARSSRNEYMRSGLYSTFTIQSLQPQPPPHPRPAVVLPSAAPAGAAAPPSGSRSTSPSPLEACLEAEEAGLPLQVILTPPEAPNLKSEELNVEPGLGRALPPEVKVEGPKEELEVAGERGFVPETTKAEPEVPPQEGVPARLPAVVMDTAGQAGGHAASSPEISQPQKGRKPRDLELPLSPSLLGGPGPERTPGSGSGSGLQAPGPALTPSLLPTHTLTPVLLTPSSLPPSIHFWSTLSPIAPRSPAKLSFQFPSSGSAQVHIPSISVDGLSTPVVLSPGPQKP
Outline: as §1

GABPA = target: T3, GABPA (Homo sapiens, UniProt Q06546 1-454); details: protein: recombinant; tags: N-terminal GST; dsDNA, one strand shown
T3 sequence: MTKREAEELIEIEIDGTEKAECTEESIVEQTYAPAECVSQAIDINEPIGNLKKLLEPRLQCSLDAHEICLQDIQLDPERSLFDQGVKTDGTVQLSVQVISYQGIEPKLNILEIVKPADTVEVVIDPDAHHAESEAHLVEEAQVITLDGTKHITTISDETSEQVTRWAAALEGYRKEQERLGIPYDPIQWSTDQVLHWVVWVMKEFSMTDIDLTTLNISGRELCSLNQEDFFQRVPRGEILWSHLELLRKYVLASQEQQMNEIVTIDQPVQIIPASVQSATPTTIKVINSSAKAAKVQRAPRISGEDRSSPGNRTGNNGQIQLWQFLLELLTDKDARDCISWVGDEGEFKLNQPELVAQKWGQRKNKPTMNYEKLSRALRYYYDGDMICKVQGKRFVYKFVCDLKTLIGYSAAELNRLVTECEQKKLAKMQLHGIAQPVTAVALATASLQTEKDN
Outline: as §1

ERG = target: T4, ERG (Homo sapiens, UniProt P11308 1-479); details: protein: recombinant; tags: N-terminal GST; dsDNA, one strand shown
T4 sequence: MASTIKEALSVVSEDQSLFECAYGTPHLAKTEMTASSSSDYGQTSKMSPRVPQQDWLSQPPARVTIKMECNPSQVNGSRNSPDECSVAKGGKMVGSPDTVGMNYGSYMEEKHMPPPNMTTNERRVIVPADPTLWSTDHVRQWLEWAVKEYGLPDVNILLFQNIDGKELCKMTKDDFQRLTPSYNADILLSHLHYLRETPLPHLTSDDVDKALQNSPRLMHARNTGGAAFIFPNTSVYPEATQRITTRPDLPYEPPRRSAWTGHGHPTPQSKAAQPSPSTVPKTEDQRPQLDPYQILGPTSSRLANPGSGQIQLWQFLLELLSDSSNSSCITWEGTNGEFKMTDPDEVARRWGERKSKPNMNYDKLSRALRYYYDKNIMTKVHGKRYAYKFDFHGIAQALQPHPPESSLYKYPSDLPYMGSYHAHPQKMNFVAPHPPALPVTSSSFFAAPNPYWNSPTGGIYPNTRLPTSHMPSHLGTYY
Outline: as §1

ELF1 = ELF1 (Homo sapiens, UniProt P32519 1-619); details: protein: recombinant; tags: N-terminal GST; dsDNA, one strand shown
Sequence of ELF1 (P32519 whole entry): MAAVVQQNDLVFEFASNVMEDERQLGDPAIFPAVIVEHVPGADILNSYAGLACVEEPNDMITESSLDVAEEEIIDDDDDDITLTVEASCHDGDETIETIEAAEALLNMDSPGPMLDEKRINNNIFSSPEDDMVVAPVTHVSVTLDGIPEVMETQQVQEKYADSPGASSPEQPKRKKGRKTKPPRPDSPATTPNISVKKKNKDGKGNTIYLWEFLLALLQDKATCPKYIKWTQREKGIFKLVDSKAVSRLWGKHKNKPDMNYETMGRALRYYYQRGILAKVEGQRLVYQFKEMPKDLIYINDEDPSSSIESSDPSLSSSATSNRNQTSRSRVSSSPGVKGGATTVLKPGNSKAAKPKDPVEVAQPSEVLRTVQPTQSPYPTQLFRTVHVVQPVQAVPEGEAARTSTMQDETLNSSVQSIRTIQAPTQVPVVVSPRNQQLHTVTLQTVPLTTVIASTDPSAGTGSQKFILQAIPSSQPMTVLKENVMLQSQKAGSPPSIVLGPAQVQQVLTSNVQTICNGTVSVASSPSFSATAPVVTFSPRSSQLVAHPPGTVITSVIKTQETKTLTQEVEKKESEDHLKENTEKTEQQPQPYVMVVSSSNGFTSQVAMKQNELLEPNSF
Outline: as §1

EHF = target: T5, EHF (Homo sapiens, UniProt Q9NZC4 1-300); details: protein: recombinant; tags: N-terminal GST; dsDNA, one strand shown
T5 sequence: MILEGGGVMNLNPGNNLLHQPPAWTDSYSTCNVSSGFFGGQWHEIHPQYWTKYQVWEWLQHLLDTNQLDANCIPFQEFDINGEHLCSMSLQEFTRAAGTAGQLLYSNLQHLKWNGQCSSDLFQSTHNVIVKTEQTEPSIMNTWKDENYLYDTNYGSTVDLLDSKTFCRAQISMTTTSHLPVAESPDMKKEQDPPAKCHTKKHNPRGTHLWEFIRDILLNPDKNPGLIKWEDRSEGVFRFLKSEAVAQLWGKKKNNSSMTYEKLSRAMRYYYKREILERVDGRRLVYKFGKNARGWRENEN
Outline: as §1

SPI1 = SPI1 (Homo sapiens, UniProt P17947 1-270); details: protein: recombinant; tags: N-terminal GST; dsDNA, one strand shown
Outline: as §1

SPIB = SPIB (Homo sapiens, UniProt Q01892 1-262); details: protein: recombinant; tags: N-terminal GST; dsDNA, one strand shown
Sequence of SPIB (Q01892 whole entry): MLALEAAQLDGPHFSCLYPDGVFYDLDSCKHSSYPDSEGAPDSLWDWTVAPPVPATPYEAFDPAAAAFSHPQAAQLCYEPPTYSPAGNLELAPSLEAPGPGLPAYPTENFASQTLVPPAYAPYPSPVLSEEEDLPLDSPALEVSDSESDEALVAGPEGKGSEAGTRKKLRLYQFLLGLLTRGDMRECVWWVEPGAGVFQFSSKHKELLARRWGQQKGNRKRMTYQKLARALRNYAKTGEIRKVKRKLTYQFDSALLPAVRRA
Outline: as §1

ELK3 = target: T6, ELK3 (Homo sapiens, UniProt P41970 1-407); details: protein: recombinant; tags: N-terminal GST; dsDNA, one strand shown
T6 sequence: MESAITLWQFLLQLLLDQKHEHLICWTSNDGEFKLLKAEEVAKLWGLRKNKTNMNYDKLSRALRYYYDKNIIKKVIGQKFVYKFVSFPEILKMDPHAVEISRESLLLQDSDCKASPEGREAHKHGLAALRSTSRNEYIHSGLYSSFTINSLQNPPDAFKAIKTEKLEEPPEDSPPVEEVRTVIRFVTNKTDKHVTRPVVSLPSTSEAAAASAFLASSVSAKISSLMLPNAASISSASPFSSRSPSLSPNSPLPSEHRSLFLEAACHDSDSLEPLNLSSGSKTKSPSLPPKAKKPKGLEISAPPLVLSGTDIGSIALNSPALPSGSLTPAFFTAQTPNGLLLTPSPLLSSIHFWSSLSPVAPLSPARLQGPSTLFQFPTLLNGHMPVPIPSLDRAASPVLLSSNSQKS
Outline: as §1

FEV = target: T7, FEV (Homo sapiens, UniProt Q99581 1-238); details: protein: recombinant; tags: N-terminal GST; dsDNA, one strand shown
T7 sequence: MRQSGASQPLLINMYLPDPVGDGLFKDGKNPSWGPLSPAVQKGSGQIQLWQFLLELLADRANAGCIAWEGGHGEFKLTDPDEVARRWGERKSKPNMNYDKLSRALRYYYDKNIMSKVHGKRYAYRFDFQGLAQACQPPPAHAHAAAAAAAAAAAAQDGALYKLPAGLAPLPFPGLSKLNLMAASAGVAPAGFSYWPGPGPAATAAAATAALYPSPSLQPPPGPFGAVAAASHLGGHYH
Outline: as §1

ETV5 = ETV5 (Homo sapiens, UniProt P41161 1-510); details: protein: recombinant; tags: N-terminal GST; dsDNA, one strand shown
Sequence of ETV5 (P41161 whole entry): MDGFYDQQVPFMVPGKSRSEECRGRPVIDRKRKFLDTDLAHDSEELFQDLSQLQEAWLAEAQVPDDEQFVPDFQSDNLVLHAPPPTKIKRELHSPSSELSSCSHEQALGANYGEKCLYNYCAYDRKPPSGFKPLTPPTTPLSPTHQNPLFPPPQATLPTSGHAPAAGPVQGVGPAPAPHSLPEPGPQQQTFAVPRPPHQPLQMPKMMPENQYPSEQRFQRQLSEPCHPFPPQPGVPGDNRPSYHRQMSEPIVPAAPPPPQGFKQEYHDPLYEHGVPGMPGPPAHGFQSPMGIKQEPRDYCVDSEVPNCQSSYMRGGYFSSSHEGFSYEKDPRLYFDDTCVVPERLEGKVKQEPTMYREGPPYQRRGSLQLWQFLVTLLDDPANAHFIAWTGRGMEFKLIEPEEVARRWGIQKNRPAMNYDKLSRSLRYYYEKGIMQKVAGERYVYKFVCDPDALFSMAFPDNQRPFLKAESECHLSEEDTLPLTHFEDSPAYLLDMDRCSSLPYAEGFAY
Outline: as §1

HSF1 = HSF1 (Homo sapiens, UniProt Q00613 1-529); details: protein: recombinant; tags: N-terminal GST; chain copies: 3; dsDNA, one strand shown
Sequence of HSF1 (Q00613 whole entry): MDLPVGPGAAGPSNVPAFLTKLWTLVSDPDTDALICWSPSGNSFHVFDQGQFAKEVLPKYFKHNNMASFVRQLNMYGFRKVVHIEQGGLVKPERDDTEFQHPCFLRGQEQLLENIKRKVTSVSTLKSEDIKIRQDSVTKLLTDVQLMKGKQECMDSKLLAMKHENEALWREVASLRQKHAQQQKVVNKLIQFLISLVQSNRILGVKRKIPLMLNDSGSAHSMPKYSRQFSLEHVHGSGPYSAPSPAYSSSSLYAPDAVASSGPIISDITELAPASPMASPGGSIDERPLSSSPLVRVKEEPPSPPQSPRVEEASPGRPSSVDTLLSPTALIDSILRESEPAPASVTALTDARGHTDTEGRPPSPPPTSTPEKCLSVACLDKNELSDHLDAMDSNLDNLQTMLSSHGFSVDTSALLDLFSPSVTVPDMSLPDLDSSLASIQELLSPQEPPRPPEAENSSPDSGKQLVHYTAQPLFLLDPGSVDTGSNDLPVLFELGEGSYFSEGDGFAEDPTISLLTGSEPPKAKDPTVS
Outline: as §1

SPIC = target: T8, SPIC (Homo sapiens, UniProt Q8N5J4 1-248); details: protein: recombinant; tags: N-terminal GST; dsDNA, one strand shown
T8 sequence: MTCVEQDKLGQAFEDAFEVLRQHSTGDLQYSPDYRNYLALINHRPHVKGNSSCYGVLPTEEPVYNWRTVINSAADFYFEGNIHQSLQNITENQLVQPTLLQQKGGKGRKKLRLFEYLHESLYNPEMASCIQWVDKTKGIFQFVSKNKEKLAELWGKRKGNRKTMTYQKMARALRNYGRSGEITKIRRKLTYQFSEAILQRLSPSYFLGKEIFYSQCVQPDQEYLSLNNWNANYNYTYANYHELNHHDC
Outline: as §1

ELF4 = ELF4 (Homo sapiens, UniProt Q99607 1-663); details: protein: recombinant; tags: N-terminal GST; dsDNA, one strand shown
Sequence of ELF4 (Q99607 whole entry): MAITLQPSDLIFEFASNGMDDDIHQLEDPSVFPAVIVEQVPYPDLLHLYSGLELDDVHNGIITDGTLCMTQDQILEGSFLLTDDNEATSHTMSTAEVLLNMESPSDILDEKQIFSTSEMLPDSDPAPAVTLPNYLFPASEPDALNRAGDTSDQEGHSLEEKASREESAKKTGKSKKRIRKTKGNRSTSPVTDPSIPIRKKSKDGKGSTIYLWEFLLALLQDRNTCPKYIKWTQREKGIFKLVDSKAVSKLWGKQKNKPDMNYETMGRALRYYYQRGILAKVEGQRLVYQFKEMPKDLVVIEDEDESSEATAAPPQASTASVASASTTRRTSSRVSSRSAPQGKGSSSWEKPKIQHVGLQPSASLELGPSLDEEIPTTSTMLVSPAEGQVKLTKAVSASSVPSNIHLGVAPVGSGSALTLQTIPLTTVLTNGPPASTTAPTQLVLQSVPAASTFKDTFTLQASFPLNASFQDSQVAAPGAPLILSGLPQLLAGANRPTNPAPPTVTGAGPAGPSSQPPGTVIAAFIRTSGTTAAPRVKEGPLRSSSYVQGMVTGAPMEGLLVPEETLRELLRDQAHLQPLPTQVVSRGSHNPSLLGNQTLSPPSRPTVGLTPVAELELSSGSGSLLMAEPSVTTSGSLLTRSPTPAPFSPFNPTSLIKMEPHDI
Outline: as §1

ELK4 = target: T9, ELK4 (Homo sapiens, UniProt P28324-2 1-405); details: protein: recombinant; tags: N-terminal GST; dsDNA, one strand shown
T9 sequence: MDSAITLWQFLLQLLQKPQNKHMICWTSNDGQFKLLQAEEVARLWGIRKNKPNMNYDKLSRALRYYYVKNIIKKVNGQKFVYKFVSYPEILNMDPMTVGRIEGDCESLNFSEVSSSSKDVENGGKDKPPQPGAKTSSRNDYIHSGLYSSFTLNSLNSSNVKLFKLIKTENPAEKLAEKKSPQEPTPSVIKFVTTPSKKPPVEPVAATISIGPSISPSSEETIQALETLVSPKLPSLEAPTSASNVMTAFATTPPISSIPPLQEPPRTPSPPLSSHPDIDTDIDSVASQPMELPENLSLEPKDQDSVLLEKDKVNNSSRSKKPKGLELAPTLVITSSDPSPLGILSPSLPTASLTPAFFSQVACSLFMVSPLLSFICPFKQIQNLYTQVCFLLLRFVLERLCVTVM
Outline: as §1

ETV2 = target: T10, ETV2 (Homo sapiens, UniProt O00321 1-342); details: protein: recombinant; tags: N-terminal GST; dsDNA, one strand shown
T10 sequence: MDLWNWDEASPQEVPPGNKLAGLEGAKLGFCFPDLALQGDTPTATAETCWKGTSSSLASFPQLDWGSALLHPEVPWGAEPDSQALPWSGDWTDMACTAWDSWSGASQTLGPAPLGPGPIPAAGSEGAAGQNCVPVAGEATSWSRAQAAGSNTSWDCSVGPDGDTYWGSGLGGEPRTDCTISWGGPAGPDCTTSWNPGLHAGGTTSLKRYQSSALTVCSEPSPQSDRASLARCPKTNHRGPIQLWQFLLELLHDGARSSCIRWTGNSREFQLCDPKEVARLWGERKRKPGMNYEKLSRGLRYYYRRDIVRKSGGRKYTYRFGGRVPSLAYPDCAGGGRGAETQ
Outline: as §1

ELF3 = target: T11, ELF3 (Homo sapiens, UniProt P78545 1-371); details: protein: recombinant; tags: N-terminal GST; dsDNA, one strand shown
T11 sequence: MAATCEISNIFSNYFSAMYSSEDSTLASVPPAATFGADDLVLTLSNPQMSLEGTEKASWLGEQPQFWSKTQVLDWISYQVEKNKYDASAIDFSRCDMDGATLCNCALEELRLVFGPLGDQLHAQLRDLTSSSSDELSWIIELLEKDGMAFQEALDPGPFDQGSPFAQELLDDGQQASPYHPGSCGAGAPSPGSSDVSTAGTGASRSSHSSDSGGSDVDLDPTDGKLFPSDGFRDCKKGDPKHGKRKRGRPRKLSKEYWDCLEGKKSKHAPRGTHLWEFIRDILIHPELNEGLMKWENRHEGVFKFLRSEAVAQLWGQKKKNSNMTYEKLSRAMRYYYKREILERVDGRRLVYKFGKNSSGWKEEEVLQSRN
Outline: as §1

CRX = CRX (Homo sapiens, UniProt O43186 1-299); details: protein: recombinant; tags: N-terminal GST; dsDNA, one strand shown
Sequence of CRX (O43186 whole entry): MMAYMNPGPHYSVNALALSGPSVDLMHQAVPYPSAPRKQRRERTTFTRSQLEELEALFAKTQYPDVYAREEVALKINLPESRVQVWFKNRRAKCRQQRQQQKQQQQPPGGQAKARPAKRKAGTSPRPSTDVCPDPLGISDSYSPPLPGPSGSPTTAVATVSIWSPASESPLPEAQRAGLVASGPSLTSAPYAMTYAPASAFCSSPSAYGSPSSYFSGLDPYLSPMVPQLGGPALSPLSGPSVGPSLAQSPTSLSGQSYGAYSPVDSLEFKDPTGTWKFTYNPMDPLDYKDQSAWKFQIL
Outline: as §1

ETV1 = ETV1 (Homo sapiens, UniProt P50549 1-477); details: protein: recombinant; tags: N-terminal GST; dsDNA, one strand shown
Sequence of ETV1 (P50549 whole entry): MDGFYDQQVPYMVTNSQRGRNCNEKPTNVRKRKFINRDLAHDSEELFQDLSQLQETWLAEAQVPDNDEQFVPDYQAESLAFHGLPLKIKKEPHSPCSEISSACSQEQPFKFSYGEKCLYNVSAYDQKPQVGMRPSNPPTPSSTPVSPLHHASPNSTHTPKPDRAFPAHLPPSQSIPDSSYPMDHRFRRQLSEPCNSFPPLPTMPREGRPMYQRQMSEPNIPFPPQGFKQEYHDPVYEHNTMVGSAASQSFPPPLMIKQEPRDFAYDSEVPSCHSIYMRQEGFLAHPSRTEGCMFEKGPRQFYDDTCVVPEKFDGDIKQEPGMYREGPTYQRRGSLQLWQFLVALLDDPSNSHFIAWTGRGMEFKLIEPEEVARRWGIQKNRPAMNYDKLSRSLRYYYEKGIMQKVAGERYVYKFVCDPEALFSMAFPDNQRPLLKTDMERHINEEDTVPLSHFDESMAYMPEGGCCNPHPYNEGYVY
Outline: as §1

In the case of CATTTA, the binding signal (FLI1) is reported as 1.28 fold enrichment (6-mer frequency, TF over GST control), the binding signal (ELK1) is reported as 1.23 fold enrichment (6-mer frequency, TF over GST control) and the binding signal (GABPA) is reported as 1.31 fold enrichment (6-mer frequency, TF over GST control). For the same sequence, the binding signal (ERG) was 1.25 fold enrichment (6-mer frequency, TF over GST control), the binding signal (ELF1) was 1.27 fold enrichment (6-mer frequency, TF over GST control) and the binding signal (EHF) was 1.32 fold enrichment (6-mer frequency, TF over GST control). The binding signal (SPI1) was 1.26 fold enrichment (6-mer frequency, TF over GST control), the binding signal (SPIB) was 1.18 fold enrichment (6-mer frequency, TF over GST control) and the binding signal (ELK3) was 1.23 fold enrichment (6-mer frequency, TF over GST control). The binding signal (FEV) was 1.23 fold enrichment (6-mer frequency, TF over GST control), the binding signal (ETV5) was 1.22 fold enrichment (6-mer frequency, TF over GST control) and the binding signal (HSF1) was 1.13 fold enrichment (6-mer frequency, TF over GST control). For the same sequence, the binding signal (SPIC) was 1.17 fold enrichment (6-mer frequency, TF over GST control), the binding signal (ELF4) was 1.14 fold enrichment (6-mer frequency, TF over GST control) and the binding signal (ELK4) was 1.17 fold enrichment (6-mer frequency, TF over GST control). The binding signal (ETV2) was 1.34 fold enrichment (6-mer frequency, TF over GST control), the binding signal (ELF3) was 1.2 fold enrichment (6-mer frequency, TF over GST control) and the binding signal (CRX) was 1.36 fold enrichment (6-mer frequency, TF over GST control). For the same sequence, the binding signal (ETV1) was 1.22 fold enrichment (6-mer frequency, TF over GST control).
